Assay results reported in PubChem BioAssay AID492956 (The Scripps Research Institute Molecular Screening Center, 2010).
In all, about 340,000 compounds went through this assay and about 3,300 (0.97%) were called active. The sample holds actives, similar compounds and a random draw of the others, so the mix is not that of the screen.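 How the source made its calls: active means inhibition above the mean over all tested compounds plus 3 SD (cut at about 30% in these data); inactive means the rest.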 Non-standard residues stand in square brackets, D forms with d. Residues, ends and D or L forms follow the SMILES beside them. ξ: configuration not given here. *: point of attachment. Cbz = O=C(OCc1ccccc1)*; ξL = CC(C)CC(N)C(=O)O; ξP = O=C(O)C1CCCN1

Target: Platelet-activating factor acetylhydrolase 2, cytoplasmic (Homo sapiens) (UniProt Q99487)
Assay: inhibition of cytoplasmic PAF acetylhydrolase 2 – biochemical, fluorescence polarization, human, primary screen (AID 492956);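 further: inhibitors block probe labeling of enzyme so polarization drops; 0% = enzyme with DMSO and 100% = wells lacking PAFAH2 protein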
Conditions: recombinant PAFAH2, FP-rhodamine activity probe, at 3.39 µM, hits give high values

inhibition, inactive:
O=C(COC(=O)/C=C/c1nc2ccccc2s1)Nc1ccccc1Oc1ccccc1 -12.4%
COc1ccccc1N1CC(C(=O)Nc2ccc(S(=O)(=O)N3CCOCC3)cc2)CC1=O (stereo not given) 2.45%
Cc1cnc(C(=O)OCC(=O)NCCCc2ccccc2)cn1 4.7%
CN(C)S(=O)(=O)c1ccc(NC(=O)COC(=O)Cn2[nH]c(=O)c3ccccc3c2=O)cc1 1.37%
Cc1ccc(C)c(C(=O)COC(=O)Cn2[nH]c(=O)c3ccccc3c2=O)c1 -1.71%
O=C(COC(=O)Cc1ccc([N+](=O)[O-])cc1)NC1CCCCCC1 2.56%
O=C(CN1CCCCCC1)Nc1ccc(Br)cc1Br 2.02%
Cc1ccc(NC(=O)C2CCCN2C(=O)OCc2ccccc2)cc1C (stereo not given) -10.9%
Cc1cc(OCCCC(=O)Nc2cc(S(=O)(=O)N3CCOCC3)ccc2N2CCOCC2)ccc1Cl 8.81%
Cc1ccc2[nH]c(=O)c(CN3CCCCC3)c(-c3ccccc3)c2c1 6.01%
CCCC(=O)N1CCC(CCC(=O)NC2CC2)CC1 2.54%
O=C(COC(=O)c1cccnc1Cl)NC(=O)NC1CCCCC1 0.86%
O=C(COC(=O)COc1ccccc1F)Nc1cccc(S(=O)(=O)N2CCCCC2)c1 -7.67%
CCc1ccccc1NC(=O)c1ccc2c(c1)CCN2S(C)(=O)=O 2.6%
O=C(NCc1cc(C(F)(F)F)cc(C(F)(F)F)c1)C1CC(c2cccc(F)c2)=NO1 (stereo not given) 6.39%
CCOC(=O)c1cccc(NC(=O)CCn2nnc3ccccc32)c1 -12.2%
Nc1ccc(C(=O)OCC(=O)NC2CCS(=O)(=O)C2)cc1[N+](=O)[O-] (stereo not given) 0.87%
Nc1nc(SCc2cccc(Br)c2)n[nH]1 -14.7%
CCC(=O)Nc1ccc(C(=O)NNC(=O)c2ccc(Cl)cc2)cc1 -2.08%
O=C(O)c1ccc(NS(=O)(=O)c2ccc3c(c2)C(=O)c2cc(S(=O)(=O)Nc4ccc(C(=O)O)cc4)ccc2-3)cc1 4.82%
COc1cc(C2C(C(=O)c3sc(C)nc3C)=C(O)C(=O)N2CCN(C)C)cc(OC)c1OC (stereo not given) 2.01%
CCc1ccc(N2CC(O)=C(c3nc4ccccc4c(=O)[nH]3)C2=N)cc1 -1.39%
Cc1ccc(-n2ncc3c2CC(C)(C)CC3NC(=O)Cc2c(C)noc2C)cc1 (stereo not given) -3.4%
COc1ccc(OC)c(/C=C/C(=O)c2ccc3c(c2)OCO3)c1 10.8%
O=C(COC(=O)CNC(=O)c1ccccc1F)NCC(F)(F)F 1.7%
CCN(CC)S(=O)(=O)c1ccc(N2CCN(C)CC2)c(NC(=O)Nc2ccccc2F)c1 -13.1%
CNC(=O)c1sc(NCc2ccccc2OC)nc1C -0.38%
CN(CC(=O)Nc1cccc(F)c1)C(=O)CC1CCCC1 0.25%
COc1nc(N=C(N)N)nc2c(C)cccc12 6.78%
COC(=O)c1cc(C(=O)OCC(=O)Nc2cc(C)on2)cc([N+](=O)[O-])c1 -6.33%
O=C1NC(c2ccc(-c3ccccc3[N+](=O)[O-])o2)C(C(=O)c2ccc(Cl)cc2)C(O)(C(F)(F)F)N1 (stereo not given) 1.45%
O=C(Nc1ccc(Br)cc1)c1cccc(NC(=O)C2C3CC4OC(=O)C2C4C3)c1 (stereo not given) -8.44%
O=C(NNc1nc(N2CCCC2)nc(N2CCCC2)n1)c1ccccc1 8.18%
C=CCN1C2CCCC1CC(NC(=S)Nc1cccc(OC)c1)C2 (stereo not given) 1.32%
CC(C)CC(NC(=O)C1CCCN1C(=O)[C@@H](C)NC(=O)OCc1ccccc1)C(=O)NCC(N)=O (stereo not given in full) (Cbz-[dA][ξP][ξL]G-NH2) 3.95%
COCCCNC(=O)c1c(F)c(F)c(F)c(F)c1F -4.37%
Cc1ccc(C(=O)OCC(=O)N2CCCCCC2)cc1S(=O)(=O)N1CCOCC1 10.7%
CCOC(=O)C1=C(CNC2CCCCC2)NC(=O)NC1c1cc(C)ccc1C (stereo not given) -10.1%
CCOc1ccc(/C=C/C(=O)N(CC)CC(=O)NCc2cccs2)cc1OC 5.35%
S=c1nc2ccccc2c2nc(-c3cccnc3)[nH]n12 6.52%
O=C(CNC(=O)c1ccco1)OCC(=O)c1ccccc1 4.2%
N#Cc1ccc(N2Cc3ccccc3/C2=N/C(=O)Nc2ccc(Cl)cc2)cc1 -0.92%
N#Cc1ccc(C(=O)OCC(=O)NC(=O)NC2CCCCC2)cc1 6.68%
COCCNC(=O)NC(=O)COC(=O)C1(c2ccc(Cl)cc2)CC1 13%
Cc1ccc(S(=O)(=O)N(C)C)cc1NC(=O)c1ccccc1Br 1.28%
O=C(OCC(=O)c1cccs1)C1=COCCO1 17.6%
Cc1ccc(Nc2c(F)c(F)c(F)c(F)c2C(=O)O)c(C)c1 4.36%
CCOC(=O)C1CCCN(C(=O)c2ccc(C)c(S(=O)(=O)N3CCCCC3)c2)C1 (stereo not given) 3.86%
CC(CO)(CO)NC(=O)c1ccc(=O)[nH]n1 -12.6%
O=C1C(=O)N(CCCO)C(c2ccccc2)/C1=C(\O)c1ccc(Br)cc1 (stereo not given) 2.68%
CC(C)c1nnc(NC(=O)COC(=O)/C=C/c2ccc([N+](=O)[O-])cc2)s1 -1.12%
Cc1ccc(S(=O)(=O)N(Cc2cc3ccccc3[nH]c2=O)CC2CCCO2)cc1 (stereo not given) 4.81%
O=C(COC(=O)c1c(Cl)cccc1Cl)Nc1cccc(S(=O)(=O)NC2=NCCCCC2)c1 8.12%
CC(NC(=O)COC(=O)c1cc(=O)[nH]c2ccccc12)c1ccccc1 (stereo not given) 1.93%
O=CN1CCN(C(=O)c2ccc(Br)o2)CC1 0.55%
CC(C)(C)NC(=O)CSc1nnc(NC(=O)CCc2ccccc2)s1 0.99%
NC(=O)COc1ccccc1C(=O)NC12CC3CC(CC(C3)C1)C2 6.96%
CCOC(=O)C1C(=O)C=C(c2ccc(OC)cc2)CC1c1ccco1 (stereo not given) 6.12%
O=C(COC(=O)c1cc([N+](=O)[O-])ccc1NCc1ccccc1)NC1CCCCC1 9.35%
COc1cc(C(=O)NCc2nnc(SCC(=O)Nc3nc4ccc(C)cc4s3)o2)cc(OC)c1OC 4.41%
CCO/C=C1\C(=O)N(c2ccc(OCC)cc2)C(=O)c2ccccc21 5.93%
COc1ccc(CNC(=O)COC(=O)c2sccc2C)cc1OC 5.02%
COc1cnn(-c2ccc([N+](=O)[O-])cc2)c(=O)c1Cl 5.97%
Cc1ccc(S/C(=N\S(=O)(=O)c2ccc(Cl)cc2)c2ccccc2)cc1 5.84%
CCC(C)NC(=O)C1c2ccccc2Oc2ccccc21 (stereo not given) -4.35%
C[C@H](NC(=O)c1ccccc1Cl)C(=O)OCC(=O)N1CCN(c2ccccc2)CC1 -2.12%
O=C(O)/C=C/c1ccc(S(=O)(=O)N2CCCCCC2)cc1 0.61%
O=C(C1CCN(S(=O)(=O)Cc2ccccc2)CC1)N1CCCc2ccccc21 -7.5%
COc1ccc(C(C(=O)NCc2ccccc2)N(Cc2cccs2)C(=O)c2cnccn2)cc1 (stereo not given) 2.03%
Cc1cc(C(=O)NNC(=O)CCC2CCCCC2)c(C)o1 4.96%
Cc1cc(=O)n2nc(N3CCCC3C(=O)NCCCN3CC(C)CC(C)C3)sc2n1 (stereo not given) -2.55%
CC(C)NS(=O)(=O)c1ccc(OCC(=O)NC2CCCCCC2)cc1 5.5%
S=c1[nH]nc(/C=C/c2ccccc2)o1 -11.5%
CC(=O)c1nn(-c2ccc(C)cc2)cc1C(=O)c1cccc(Br)c1 1.51%
CC1(C)C2CC=C(/C=N/NC(=O)C3CC3)C1C2 (stereo not given) -2.63%

inhibition, active:
Cc1ccc(-n2nc(N)c3c(=O)oc(N(C)C)nc32)cc1 55.9%
O=C(COC(=O)c1ccc2c(c1)OCCO2)NCc1ccccc1Cl 85.4%
CCCN(CCC)C(=O)C1c2ccccc2Oc2ccccc21 32.9%
COc1ccc(/C=C/C(=O)OCC(=O)NCc2cccs2)cc1OC 49.4%
O=C(/C=C/c1ccc([N+](=O)[O-])o1)NNC(=O)c1ccc(F)cc1 39.5%
Cc1ccc(Cl)cc1NC(=O)COC(=O)C1CCCCC1 37.4%
COc1cc(/C=C/C(=O)OCC(=O)Nc2cccc(Oc3ccccc3)c2)ccc1O 64.5%
CCS(=O)(=O)c1ccc(O)c(NC(=O)COc2ccc(Cl)cc2)c1 75.6%
O=C(COC(=O)c1ccc2c(c1)OCCO2)NCc1ccccc1 51.5%
Cc1ccc2c(c1)C1CN(C)CCC1N2C(=O)c1ccccc1NS(=O)(=O)c1ccc(F)cc1C (stereo not given) 41.1%
Clc1ccccc1CSc1nnc(-c2ccco2)c(-c2ccco2)n1 62.2%
O=[N+]([O-])c1ccc(O)c(/C=N/Nc2ccccc2[N+](=O)[O-])c1 51.1%
O=c1oc(-c2ccco2)nc2sc3c(c12)CCCCC3 46.4%
Cc1ccc2c(=O)oc(N(C)C)nc2c1 33%
O=C(Nc1nnc(SCc2c(Cl)cccc2Cl)s1)C1CCCO1 (stereo not given) 35.8%
